# Assay results from PubChem BioAssay AID1159580 (chemical genetic matrix, 2015).
# Out of some 5,500 compounds screened, about 2,000 (36%) were called active. Another 18% or so got no clear call; they are omitted. The list shows a part of the results. Unmarked numbers belong to inactive results. Rule as the data show it: active = normalized growth mostly below about 0.91 (no sharp cut-off); inconclusive = no clear call, values can overlap the other calls; inactive = mostly above about 0.92.
# Assay: chemical genetic growth profiling, strain panel (AID 1159580);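 also: tested at 20 µM; growth read once vehicle control cultures reached saturation at 30 °C; 1 = growth at the plate median or of vehicle wells; lower values mean less growth of the strain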
# Conditions: growth OD
smiles,measurement,setting,value
O=C(O)CCC(=O)c1ccc(-c2ccccc2)cc1,normalized growth,"S. cerevisiae deletion strains, locus YKL009W, strain mrt4, stronger effect = lower value",0.799 (active)
same,normalized growth,"S. cerevisiae deletion strains, locus YKL068W, stronger effect = lower value",1
same,normalized growth,"S. cerevisiae deletion strains, locus YKL085W, strain MDH1 (second series), stronger effect = lower value",0.939
same,normalized growth,"S. cerevisiae deletion strains, locus YKL085W, strain MDH1, stronger effect = lower value",0.939
same,normalized growth,"S. cerevisiae deletion strains, locus YKL160W, strain elf1, stronger effect = lower value",0.961
same,normalized growth,"S. cerevisiae deletion strains, locus YKL190W, strain CNB1, stronger effect = lower value",0.996
same,normalized growth,"S. cerevisiae deletion strains, locus YKR001C, strain vps1, stronger effect = lower value",0.92
same,normalized growth,"S. cerevisiae deletion strains, locus YKR026C, strain gcn3, stronger effect = lower value",0.944
same,normalized growth,"S. cerevisiae deletion strains, locus YKR091W, strain srl3, stronger effect = lower value",0.979
same,normalized growth,"S. cerevisiae deletion strains, locus YLL001W, strain dnm1, stronger effect = lower value",0.947
same,normalized growth,"S. cerevisiae deletion strains, locus YLL026W, stronger effect = lower value",0.989
same,normalized growth,"S. cerevisiae deletion strains, locus YLL041C, strain sdh2, stronger effect = lower value",0.979
same,normalized growth,"S. cerevisiae deletion strains, locus YLR027C, strain aat2, stronger effect = lower value",0.978
same,normalized growth,"S. cerevisiae deletion strains, locus YLR039C, strain RIC1, stronger effect = lower value",0.855
same,normalized growth,"S. cerevisiae deletion strains, locus YLR058C, strain SHM2, stronger effect = lower value",0.978
same,normalized growth,"S. cerevisiae deletion strains, locus YLR102C, strain apc9, stronger effect = lower value",0.981
same,normalized growth,"S. cerevisiae deletion strains, locus YLR113W, strain HOG1, stronger effect = lower value",0.865
same,normalized growth,"S. cerevisiae deletion strains, locus YLR221C, strain rsa3, stronger effect = lower value",0.997
same,normalized growth,"S. cerevisiae deletion strains, locus YLR258W, strain gsy2, stronger effect = lower value",1
same,normalized growth,"S. cerevisiae deletion strains, locus YLR262C, strain YPT6 (second series), stronger effect = lower value",0.765 (active)
same,normalized growth,"S. cerevisiae deletion strains, locus YLR262C, strain YPT6, stronger effect = lower value",0.821
same,normalized growth,"S. cerevisiae deletion strains, locus YLR268W, strain sec22, stronger effect = lower value",0.894
same,normalized growth,"S. cerevisiae deletion strains, locus YLR320W, strain mms22, stronger effect = lower value",1.01
same,normalized growth,"S. cerevisiae deletion strains, locus YLR330W, strain CHS5, stronger effect = lower value",0.994
same,normalized growth,"S. cerevisiae deletion strains, locus YLR342W, strain FKS1 (second series), stronger effect = lower value",0.986
same,normalized growth,"S. cerevisiae deletion strains, locus YLR342W, strain FKS1, stronger effect = lower value",0.934
same,normalized growth,"S. cerevisiae deletion strains, locus YLR357W, strain rsc2, stronger effect = lower value",0.903
same,normalized growth,"S. cerevisiae deletion strains, locus YLR370C, strain arc18, stronger effect = lower value",0.984
same,normalized growth,"S. cerevisiae deletion strains, locus YLR371W, strain rom2, stronger effect = lower value",0.962
same,normalized growth,"S. cerevisiae deletion strains, locus YLR384C, strain iki3, stronger effect = lower value",0.964
same,normalized growth,"S. cerevisiae deletion strains, locus YLR418C, strain cdc73, stronger effect = lower value",0.902
same,normalized growth,"S. cerevisiae deletion strains, locus YML016C, strain PPZ1, stronger effect = lower value",0.988
same,normalized growth,"S. cerevisiae deletion strains, locus YML032C, strain rad52, stronger effect = lower value",0.938
same,normalized growth,"S. cerevisiae deletion strains, locus YML120C, strain ndi1, stronger effect = lower value",0.971
same,normalized growth,"S. cerevisiae deletion strains, locus YML124C, strain tub3, stronger effect = lower value",0.981
same,normalized growth,"S. cerevisiae deletion strains, locus YMR058W, strain fet3, stronger effect = lower value",0.978
same,normalized growth,"S. cerevisiae deletion strains, locus YMR078C, strain ctf18, stronger effect = lower value",0.963
same,normalized growth,"S. cerevisiae deletion strains, locus YMR125W, strain sto1, stronger effect = lower value",0.979
same,normalized growth,"S. cerevisiae deletion strains, locus YMR129W, stronger effect = lower value",0.987
same,normalized growth,"S. cerevisiae deletion strains, locus YMR205C, strain PFK2, stronger effect = lower value",0.974
same,normalized growth,"S. cerevisiae deletion strains, locus YMR223W, strain ubp8, stronger effect = lower value",0.974
same,normalized growth,"S. cerevisiae deletion strains, locus YMR231W, strain pep5, stronger effect = lower value",0.972
same,normalized growth,"S. cerevisiae deletion strains, locus YMR263W, strain SAP30, stronger effect = lower value",0.972
same,normalized growth,"S. cerevisiae deletion strains, locus YMR307W, strain GAS1, stronger effect = lower value",0.939
same,normalized growth,"S. cerevisiae deletion strains, locus YNL067W, strain RPL9B, stronger effect = lower value",0.957
same,normalized growth,"S. cerevisiae deletion strains, locus YNL071W, strain lat1, stronger effect = lower value",0.951
same,normalized growth,"S. cerevisiae deletion strains, locus YNL128W, strain TEP1, stronger effect = lower value",0.982
same,normalized growth,"S. cerevisiae deletion strains, locus YNL153C, strain GIM3, stronger effect = lower value",0.985
same,normalized growth,"S. cerevisiae deletion strains, locus YNL183C, strain NPR1, stronger effect = lower value",0.724 (active)
same,normalized growth,"S. cerevisiae deletion strains, locus YNL209W, strain ssb2, stronger effect = lower value",0.993
same,normalized growth,"S. cerevisiae deletion strains, locus YNL233W, strain BNI4, stronger effect = lower value",0.97
same,normalized growth,"S. cerevisiae deletion strains, locus YNL248C, strain rpa49, stronger effect = lower value",0.993
same,normalized growth,"S. cerevisiae deletion strains, locus YNL250W, strain rad50, stronger effect = lower value",0.977
same,normalized growth,"S. cerevisiae deletion strains, locus YNL271C, strain bni1, stronger effect = lower value",0.909 (active)
same,normalized growth,"S. cerevisiae deletion strains, locus YNL298W, strain CLA4, stronger effect = lower value",0.826 (active)
same,normalized growth,"S. cerevisiae deletion strains, locus YNL307C, strain MCK1, stronger effect = lower value",0.963
same,normalized growth,"S. cerevisiae deletion strains, locus YNL322C, strain KRE1 (second series), stronger effect = lower value",0.97
same,normalized growth,"S. cerevisiae deletion strains, locus YNL322C, strain KRE1, stronger effect = lower value",0.998
same,normalized growth,"S. cerevisiae deletion strains, locus YNR049C, strain mso1, stronger effect = lower value",0.987
same,normalized growth,"S. cerevisiae deletion strains, locus YNR052C, strain pop2, stronger effect = lower value",0.972
same,normalized growth,"S. cerevisiae deletion strains, locus YOL006C, strain TOP1, stronger effect = lower value",0.889
same,normalized growth,"S. cerevisiae deletion strains, locus YOL012C, strain htz1",0.779
same,normalized growth,"S. cerevisiae deletion strains, locus YOL147C, strain pex11, stronger effect = lower value",0.98
same,normalized growth,"S. cerevisiae deletion strains, locus YOR001W, strain rrp6, stronger effect = lower value",0.955
same,normalized growth,"S. cerevisiae deletion strains, locus YOR061W, strain CKA2, stronger effect = lower value",0.956
same,normalized growth,"S. cerevisiae deletion strains, locus YOR069W, strain VPS5, stronger effect = lower value",0.987
same,normalized growth,"S. cerevisiae deletion strains, locus YOR070C, strain gyp1, stronger effect = lower value",0.988
same,normalized growth,"S. cerevisiae deletion strains, locus YOR080W, strain dia2, stronger effect = lower value",0.979
same,normalized growth,"S. cerevisiae deletion strains, locus YOR083W, strain WHI5, stronger effect = lower value",0.953
same,normalized growth,"S. cerevisiae deletion strains, locus YOR106W, strain vam3, stronger effect = lower value",0.935
same,normalized growth,"S. cerevisiae deletion strains, locus YOR136W, strain idh2, stronger effect = lower value",0.968
same,normalized growth,"S. cerevisiae deletion strains, locus YOR144C, strain elg1, stronger effect = lower value",0.972
same,normalized growth,"S. cerevisiae deletion strains, locus YOR184W, strain ser1, stronger effect = lower value",0.905
same,normalized growth,"S. cerevisiae deletion strains, locus YOR231W, strain MKK1, stronger effect = lower value",0.724 (active)
same,normalized growth,"S. cerevisiae deletion strains, locus YOR265W, strain rbl2, stronger effect = lower value",0.996
same,normalized growth,"S. cerevisiae deletion strains, locus YOR270C, strain vph1, stronger effect = lower value",0.95
same,normalized growth,"S. cerevisiae deletion strains, locus YOR290C, strain snf2, stronger effect = lower value",0.978
same,normalized growth,"S. cerevisiae deletion strains, locus YOR316C, strain cot1, stronger effect = lower value",0.984
same,normalized growth,"S. cerevisiae deletion strains, locus YPL051W, strain arl3, stronger effect = lower value",0.958
same,normalized growth,"S. cerevisiae deletion strains, locus YPL055C, strain LGE1, stronger effect = lower value",0.973
same,normalized growth,"S. cerevisiae deletion strains, locus YPL078C, strain atp4, stronger effect = lower value",0.941
same,normalized growth,"S. cerevisiae deletion strains, locus YPL106C, strain sse1, stronger effect = lower value",1.06
same,normalized growth,"S. cerevisiae deletion strains, locus YPL240C, strain hsp82, stronger effect = lower value",0.999
same,normalized growth,"S. cerevisiae deletion strains, locus YPL241C, strain CIN2, stronger effect = lower value",0.996
same,normalized growth,"S. cerevisiae deletion strains, locus YPL256C, strain CLN2, stronger effect = lower value",0.78 (active)
same,normalized growth,"S. cerevisiae deletion strains, locus YPR119W, strain clb2, stronger effect = lower value",0.972
same,normalized growth,"S. cerevisiae deletion strains, locus YPR141C, strain kar3, stronger effect = lower value",1.01
same,normalized growth,"S. cerevisiae deletion strains, locus YPR163C, strain tif3, stronger effect = lower value",0.967
same,normalized growth,"S. cerevisiae deletion strains, locus YPR167C, strain met16, stronger effect = lower value",0.967
same,normalized growth,"S. cerevisiae deletion strains, strain wtn01, stronger effect = lower value",0.932
same,normalized growth,"S. cerevisiae strains, strain wild type, stronger effect = lower value",0.99
